Source: the supplement of paper PMC4466140

Experiments:
Assay in all cases: SPOT peptide array binding signal intensity (averaged, normalized) (arbitrary units (background-subtracted, floor 0; scale differs between SH3 domains)); higher = stronger binding of the SH3 domain to the peptide
AgAbp1 = biological target: AgAbp1
Description: (§1)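 GST-tagged SH3 domains from S. cerevisiae (Sc), A. gossypii (Ag), C. albicans (Ca) and S. pombe (Sp) were incubated at 10 ug/ml overnight at 4 C on cellulose SPOT membranes carrying 292 synthetic 15-mer peptides mined from the S. cerevisiae proteome (cysteines replaced by serines). Binding was detected with anti-GST antibody, HRP secondary and chemiluminescence, quantified with Genespotter, and reported as normalized spot intensities averaged over biological replicates.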

AgBbc1 = biological target: AgBbc1
Description: as §1

AgBem1-D1 = biological target: AgBem1-D1
Description: as §1

AgBzz1-D1 = biological target: AgBzz1-D1
Description: as §1

AgBzz1-D2 = biological target: AgBzz1-D2
Description: as §1

AgCyk3 = biological target: AgCyk3
Description: as §1

AgFus1 = biological target: AgFus1
Description: as §1

AgHof1 = biological target: AgHof1
Description: as §1

AgHse1 = biological target: AgHse1
Description: as §1

AgLsb1 = biological target: AgLsb1
Description: as §1

AgLsb4 = biological target: AgLsb4
Description: as §1

AgMyo5 = biological target: AgMyo5
Description: as §1

AgNbp2 = biological target: AgNbp2
Description: as §1

AgRvs167 = biological target: AgRvs167
Description: as §1

AgSho1 = biological target: AgSho1
Description: as §1

AgSla1-D1-D2 = biological target: AgSla1-D1-D2
Description: as §1

AgSla1-D3 = biological target: AgSla1-D3
Description: as §1

CaAbp1-D1 = biological target: CaAbp1-D1
Description: as §1

CaAbp1-D2 = biological target: CaAbp1-D2
Description: as §1

CaBbc1 = biological target: CaBbc1
Description: as §1

CaBem1-D1 = biological target: CaBem1-D1
Description: as §1

CaBzz1-D1 = biological target: CaBzz1-D1
Description: as §1

CaBzz1-D2 = biological target: CaBzz1-D2
Description: as §1

CaCyk3 = biological target: CaCyk3
Description: as §1

CaFus1 = biological target: CaFus1
Description: as §1

CaHof1 = biological target: CaHof1
Description: as §1

CaHse1 = biological target: CaHse1
Description: as §1

CaLsb1 = biological target: CaLsb1
Description: as §1

CaLsb4 = biological target: CaLsb4
Description: as §1

CaMyo5 = biological target: CaMyo5
Description: as §1

CaNbp2 = biological target: CaNbp2
Description: as §1

CaRvs167 = biological target: CaRvs167
Description: as §1

CaRvs167-3 = biological target: CaRvs167-3
Description: as §1

CaSho1 = biological target: CaSho1
Description: as §1

CaSla1-D1-D2 = biological target: CaSla1-D1-D2
Description: as §1

CaSla1-D3 = biological target: CaSla1-D3
Description: as §1

ScAbp1 = biological target: ScAbp1
Description: as §1

ScBbc1 = biological target: ScBbc1
Description: as §1

ScBem1-D1 = biological target: ScBem1-D1
Description: as §1

ScBzz1-D1 = biological target: ScBzz1-D1
Description: as §1

ScBzz1-D2 = biological target: ScBzz1-D2
Description: as §1

ScCyk3 = biological target: ScCyk3
Description: as §1

ScFus1 = biological target: ScFus1
Description: as §1

ScHof1 = biological target: ScHof1
Description: as §1

ScHse1 = biological target: ScHse1
Description: as §1

ScLsb1 = biological target: ScLsb1
Description: as §1

ScLsb2 = biological target: ScLsb2
Description: as §1

ScLsb3 = biological target: ScLsb3
Description: as §1

ScLsb4 = biological target: ScLsb4
Description: as §1

ScMyo3 = biological target: ScMyo3
Description: as §1

ScMyo5 = biological target: ScMyo5
Description: as §1

ScNbp2 = biological target: ScNbp2
Description: as §1

ScPex13 = biological target: ScPex13
Description: as §1

ScRvs167 = biological target: ScRvs167
Description: as §1

ScSho1 = biological target: ScSho1
Description: as §1

ScSla1-D1-D2 = biological target: ScSla1-D1-D2
Description: as §1

ScSla1-D3 = biological target: ScSla1-D3
Description: as §1

SpAbp1-D1 = biological target: SpAbp1-D1
Description: as §1

SpBbc1 = biological target: SpBbc1
Description: as §1

SpBzz1-D1 = biological target: SpBzz1-D1
Description: as §1

SpBzz1-D2 = biological target: SpBzz1-D2
Description: as §1

SpCyk3 = biological target: SpCyk3
Description: as §1

SpHof1 = biological target: SpHof1
Description: as §1

SpHof1-2 = biological target: SpHof1-2
Description: as §1

SpHof1-3 = biological target: SpHof1-3
Description: as §1

SpHse1 = biological target: SpHse1
Description: as §1

SpLsb1 = biological target: SpLsb1
Description: as §1

SpLsb4 = biological target: SpLsb4
Description: as §1

SpMyo1 = biological target: SpMyo1
Description: as §1

SpNbp2 = biological target: SpNbp2
Description: as §1

SpPex13 = biological target: SpPex13
Description: as §1

SpRvs167 = biological target: SpRvs167
Description: as §1

SpSla1-D1-D2 = biological target: SpSla1-D1-D2
Description: as §1

SpSla1-D3 = biological target: SpSla1-D3
Description: as §1

B1: unnamed (peptide)
chain: TKIRRRPQQPLTDFT
AgAbp1
  SPOT peptide array binding signal intensity: 21
AgBbc1
  SPOT peptide array binding signal intensity: 109
AgBem1-D1
  SPOT peptide array binding signal intensity: 32
AgBzz1-D1
  SPOT peptide array binding signal intensity: 42.5
AgBzz1-D2
  SPOT peptide array binding signal intensity: 82
AgCyk3
  SPOT peptide array binding signal intensity: 2
AgFus1
  SPOT peptide array binding signal intensity: 150
AgHof1
  SPOT peptide array binding signal intensity: 39.8
AgHse1
  SPOT peptide array binding signal intensity: 61.5
AgLsb1
  SPOT peptide array binding signal intensity: 22
AgLsb4
  SPOT peptide array binding signal intensity: 18
AgMyo5
  SPOT peptide array binding signal intensity: 0.5
AgNbp2
  SPOT peptide array binding signal intensity: 6
AgRvs167
  SPOT peptide array binding signal intensity: 2.33
AgSho1
  SPOT peptide array binding signal intensity: 3
AgSla1-D1-D2
  SPOT peptide array binding signal intensity: 12.5
AgSla1-D3
  SPOT peptide array binding signal intensity: 3.5
CaAbp1-D1
  SPOT peptide array binding signal intensity: 276
CaAbp1-D2
  SPOT peptide array binding signal intensity: 158
CaBbc1
  SPOT peptide array binding signal intensity: 518
CaBem1-D1
  SPOT peptide array binding signal intensity: 13
CaBzz1-D1
  SPOT peptide array binding signal intensity: 137
CaBzz1-D2
  SPOT peptide array binding signal intensity: 147
CaCyk3
  SPOT peptide array binding signal intensity: 76
CaFus1
  SPOT peptide array binding signal intensity: 338
CaHof1
  SPOT peptide array binding signal intensity: 0.25
CaHse1
  SPOT peptide array binding signal intensity: 6.5
CaLsb1
  SPOT peptide array binding signal intensity: ≤ 0
CaLsb4
  SPOT peptide array binding signal intensity: 22.5
CaMyo5
  SPOT peptide array binding signal intensity: 1.5
CaNbp2
  SPOT peptide array binding signal intensity: 48.5
CaRvs167
  SPOT peptide array binding signal intensity: 2.67
CaRvs167-3
  SPOT peptide array binding signal intensity: 15.5
CaSho1
  SPOT peptide array binding signal intensity: 38
CaSla1-D1-D2
  SPOT peptide array binding signal intensity: 24
CaSla1-D3
  SPOT peptide array binding signal intensity: 0.5
ScAbp1
  SPOT peptide array binding signal intensity: 25
ScBbc1
  SPOT peptide array binding signal intensity: 63.5
ScBem1-D1
  SPOT peptide array binding signal intensity: 10
ScBzz1-D1
  SPOT peptide array binding signal intensity: 33
ScBzz1-D2
  SPOT peptide array binding signal intensity: 18
ScCyk3
  SPOT peptide array binding signal intensity: 38
ScFus1
  SPOT peptide array binding signal intensity: 44
ScHof1
  SPOT peptide array binding signal intensity: ≤ 0
ScHse1
  SPOT peptide array binding signal intensity: 281
ScLsb1
  SPOT peptide array binding signal intensity: 4.75
ScLsb2
  SPOT peptide array binding signal intensity: 1
ScLsb3
  SPOT peptide array binding signal intensity: 115
ScLsb4
  SPOT peptide array binding signal intensity: 15
ScMyo3
  SPOT peptide array binding signal intensity: 1
ScMyo5
  SPOT peptide array binding signal intensity: 2
ScNbp2
  SPOT peptide array binding signal intensity: 93
ScPex13
  SPOT peptide array binding signal intensity: 6.75
ScRvs167
  SPOT peptide array binding signal intensity: 14
ScSho1
  SPOT peptide array binding signal intensity: 148
ScSla1-D1-D2
  SPOT peptide array binding signal intensity: 240
ScSla1-D3
  SPOT peptide array binding signal intensity: 38.5
SpAbp1-D1
  SPOT peptide array binding signal intensity: 94
SpBbc1
  SPOT peptide array binding signal intensity: 5.75
SpBzz1-D1
  SPOT peptide array binding signal intensity: 253
SpBzz1-D2
  SPOT peptide array binding signal intensity: ≤ 0
SpCyk3
  SPOT peptide array binding signal intensity: 1.5
SpHof1
  SPOT peptide array binding signal intensity: 65.5
SpHof1-2
  SPOT peptide array binding signal intensity: 5.5
SpHof1-3
  SPOT peptide array binding signal intensity: 164
SpHse1
  SPOT peptide array binding signal intensity: 93
SpLsb1
  SPOT peptide array binding signal intensity: 5
SpLsb4
  SPOT peptide array binding signal intensity: 104
SpMyo1
  SPOT peptide array binding signal intensity: 8
SpNbp2
  SPOT peptide array binding signal intensity: 10.5
SpPex13
  SPOT peptide array binding signal intensity: 1
SpRvs167
  SPOT peptide array binding signal intensity: 11.8
SpSla1-D1-D2
  SPOT peptide array binding signal intensity: 1
SpSla1-D3
  SPOT peptide array binding signal intensity: ≤ 0
